# Hit rate of the full screen: of about 48,000 compounds, about 13,000 (27%) showed an effect of 50% or more. This is one part of the list.
# Test system: Wolbachia pipientis
# Assay: Anti-Wolbachia Cell-Based Screen
# Format: functional
# Design: scale not given: in the data most compounds retested in dose-response had high values
# Conditions: 5 µM
row,Compound,Percent Effect
1,Cc1nnc([C@H]2CCN(CCCc3ccccc3)C2)o1,-2.923%
2,CO[C@@H]1CCN(Cc2ccoc2)C[C@@H]1Cc1ccccc1.O=C(O)C(F)(F)F,89.22%
3,Cc1ccc(CN2CCOC3(CCN(CC4CCOC4)CC3)C2)cc1.O=C(O)C(F)(F)F.O=C(O)C(F)(F)F (centres undefined),104.9%
4,O=C(C1CCOCC1)N1CC[C@@H](O)[C@@H]1Cc1ccncc1,93.36%
5,COCCN1C(=O)[C@]2(CC[C@@H]3CN(C(=O)NC(C)C)C[C@@H]32)N=C1C,32.84%
6,Cc1cccc(CN(Cc2ccccc2)Cc2nccs2)n1,-3.089%
7,CC(=O)Nc1nc(C(=O)NC(C)c2ccc(F)cc2)cs1 (centres undefined),33.73%
8,CC(=O)N1CCc2[nH]nc(C(=O)N3CC=CC3)c2C1,-70.9%
9,Cc1nc(N2CCOCC2)nc2c1CCN(Cc1ccsc1)CC2.O=C(O)C(F)(F)F,-7.325%
10,CN1CCN(c2ccc3ccc(C(=O)N4CCCCO4)cn23)CC1.O=C(O)C(F)(F)F,-14.14%
11,CC(=O)NCCC1CCCCN1S(=O)(=O)c1ccc2ccccc2c1 (centres undefined),104.3%
12,COc1ccccc1CN1C(=O)O[C@@H]2CN(c3nccs3)C[C@@H]21,-9.448%
13,CN(C)CCN1CCCC12CCN(C(=O)c1ccco1)CC2.O=C(O)C(F)(F)F.O=C(O)C(F)(F)F,96.22%
14,Cc1ccsc1CN(c1nc(CCN)nc2ccccc12)C1CC1,-10.53%
15,Cc1nc(C2CCN(C)CC2)cc(N2CCOc3ccc(Cl)cc3C2)n1,-7.272%
16,CN(C)C(=O)N1CCN(C(=O)c2ccccc2)CC2(CNC(=O)C2)C1 (centres undefined),9.343%
17,COC(=O)CSc1nnc2[nH]c(=O)c3c(n12)CCCC3,-5.705%
18,Cc1ccc(CNC(c2cccc(F)c2)c2nccn2C)o1.Cl (centres undefined),-1.716%
19,O=C(NC1CC1)[C@@H]1C[C@@H]2CCN(Cc3ccoc3)C[C@@H]2O1.O=C(O)C(F)(F)F,102.1%
20,Cn1cc(C2CC(=O)NC23CCN(C(=O)c2ccc[nH]2)CC3)cn1 (centres undefined),-5.816%
21,Cc1nc(NC(=O)C(C)S(C)(=O)=O)sc1Cc1ccccc1F (centres undefined),-3.086%
22,Cn1ccnc1CN1CCC2(CC1)CCN(c1cncnc1)C2=O.O=C(O)C(F)(F)F,-20.08%

row,Compound,Percent Effect
1,CC(C)(C)NC(=O)CNC(=O)c1cccnc1Oc1cccnc1,-29.24%
2,Cc1cc(C(=O)NS(=O)(=O)Cc2ccon2)c(C)o1,30.96%
3,O=C(Nc1ccncc1)NC1CCN(c2ccccc2OC(F)F)C1 (centres undefined),-11.28%
4,CC(C)CC(C(=O)N(C)Cc1ncnn1C)N1CCCCC1=O (centres undefined),7.289%
5,Cl.Cl.O=C([C@H]1CCCN1)N1CC2(CCNCC2)c2cc(Cl)ccc21,99.27%
6,CCN1CC2(CCCCN2C(=O)c2ccsc2)CC1=O (centres undefined),92.4%
7,COCCn1ccc(NCc2sccc2C)n1,-10.57%
8,CSc1nccn1-c1ccc(C(=O)NCC2CC2)cc1,114.7%
9,CC(C)c1noc(CCNC(=O)NCC2Cc3ccccc3O2)n1 (centres undefined),104.8%
10,C[C@@H](NC(=O)c1cccs1)c1onc(-c2cccnc2)c1C(=O)O.Cl,-7.123%
11,CC(C)(C)c1nc(CN2CCCC2CCc2ccccc2)no1 (centres undefined),0.152%
12,CC(C)N1[C@H](CN2CCCC2)C[C@@H]2CN(Cc3ccoc3)CC[C@@H]21.O=C(O)C(F)(F)F.O=C(O)C(F)(F)F.O=C(O)C(F)(F)F,-12.2%
13,CC(C)c1nc(C2CCCN(C(=O)CN3CCCNC3=O)C2)no1 (centres undefined),6.733%
14,CC(C)c1cc(N2CCC(C(C)N3CCCC3)CC2)n2nccc2n1 (centres undefined),-4.218%
15,c1cc(-c2nnc3sc(CCN4CCCC4)nn23)ccn1,107.3%
16,COC(C)(C)CNC(=O)N(C)Cc1nc(-c2ccccc2)c[nH]1,-6.978%
17,Fc1cccc(CN2CCC(c3n[nH]c4ncccc34)CC2)c1F,-6.364%
18,COc1ccc(CNC(=O)NC(C)Cn2cccn2)cc1O (centres undefined),8.397%
19,CCc1ncc2c(n1)CN(CCCOc1ccc(C#N)cc1)CC2,-6.685%
20,CN1CCC/C1=N\S(=O)(=O)c1ccc(NC(=O)c2ccco2)cc1,116.6%
21,CN1CCC(n2nc(Cc3cccs3)nc2-c2ccncc2)CC1,-23.96%
22,Cn1cc(-c2nc(CN3CCOC(Cn4cncn4)C3)cs2)cn1 (centres undefined),113.5%

row,Compound,Percent Effect
1,CCOCCN1CCN(CCCc2nnnn2-c2ccccc2)CC1,-8.911%
2,Cc1ccc(C2CCCCCN2CCCS(C)(=O)=O)o1 (centres undefined),-22.51%
3,Cn1cc(NC(=O)NC2CCCN(c3ccccc3Cl)C2=O)cn1 (centres undefined),-13.39%
4,CN(C(=O)Cn1nc(-c2ccc(F)cc2)oc1=O)c1ccccc1,-62.32%
5,c1ccc2oc(N3CCCC4(CCOC4)C3)nc2c1 (centres undefined),-10.39%
6,Cc1nc[nH]c1CN1CCOC(CCNC(=O)c2ccsc2)C1 (centres undefined),3.165%
7,COc1ccc(NC(=O)NC(C)c2nc[nH]n2)cc1Cl (centres undefined),-12.73%
8,Cc1cccc(C2(NC(=O)CCCn3cncn3)CCCC2)c1,-10.46%
9,CCc1nc(C2CCCN2CC(=O)Nc2cc(C)on2)no1 (centres undefined),106.9%
10,Cl.NCc1cc(-c2ccccc2)n2nccc2n1,106.1%
11,Cc1ncc(CN2CCCC2)c2cc(C(=O)c3ccc(Br)cc3)oc12.Cl,139.8%
12,CCN1CC2(CC1=O)CN(C(=O)c1ccco1)CCN(C(=O)N(C)C)C2 (centres undefined),-10.83%
13,CS(=O)(=O)c1cccc(C(=O)NCc2nc3cc(F)ccc3[nH]2)c1,93.8%
14,CCOc1cccc(C(C)NCc2c(C)nn(C)c2N(C)C)c1 (centres undefined),98.21%
15,CC(C)OC(=O)CCNC(=O)Nc1cccc2ncccc12,-2.669%
16,CC(C)c1nc(C2CCCN2c2cnc3cc(F)c(F)cc3n2)no1 (centres undefined),4.6%
17,Cc1cc(C2CCCN2Cc2cc(=O)n(C)c(=O)n2C)on1 (centres undefined),-9.858%
18,COc1ccc(CN(C)CC2(O)CCNC2)cc1 (centres undefined),119.3%
19,CCN(CC)CC(=O)NCc1cccnc1-n1cnc2ccccc21,-2.03%
20,CCOCCn1nc(C)cc1C(=O)N1CCOCC(CO)C1 (centres undefined),-4.092%

# — ChEMBL document CHEMBL3988442, “University of Dundee, Small-Polar-MMV Screening Library” (2021)
